Activity calls are given as the source filed them. Rule for the calls: active = hit-call score of the fitted dose curve at least 0.9, where 1 is the maximum; inactive = score below 0.9.
Columns and labels:
[1] = read-out: Plasminogen activator inhibitor-1 (PAI1), SERPINE1 (gene 5054); assay: BSK_hDFCGF_PAI1: BioMAP Diversity Plus: hDFCGF Assay for Plasminogen activator inhibitor-1 (PAI1) Biomarker Activity (AID 2283066); conditions: primary human foreskin fibroblasts; actives raise or lower the signal
How it was run: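 Human foreskin fibroblasts in the hDFCGF system were dosed with compound for 24 h; PAI-1 was quantified by ELISA. Bidirectional curve fitting used DMSO as negative control and baseline.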

[2] = read-out: Intercellular Adhesion Molecule 1 (ICAM1), ICAM1 (gene 3383); assay: BSK_KF3CT_ICAM1: BioMAP Diversity Plus: KF3CT Assay for Intercellular Adhesion Molecule 1 (ICAM1) Biomarker Activity (AID 2283067); conditions: primary human keratinocytes with fibroblasts; actives raise or lower the signal
How it was run: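 Bidirectional curve fitting against a DMSO baseline was applied to ICAM-1 ELISA signal from primary human skin co-cultures harvested 24 h after treatment, with SRB staining of parallel wells for overt cytotoxicity.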

[3] = BSK_KF3CT_SRB: Viability Assessment in the BioMAP Diversity Plus: KF3CT Assay (AID 2283069); conditions: primary human keratinocytes with fibroblasts;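 note: total protein by sulforhodamine B staining as a cytotoxicity measure; read 24 h after compound addition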
How it was run: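 Human primary keratinocyte plus foreskin fibroblast co-culture exposed to chemicals for 24 h. Total protein measured by 0.1% sulforhodamine B staining after 10% TCA fixation, read at 560 nm; bidirectional fitting versus DMSO baseline.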

[4] = read-out: Interleukin-1 alpha (IL1a), IL1A (gene 3552); assay: BSK_KF3CT_IL1a: BioMAP Diversity Plus: KF3CT Assay for Interleukin-1 alpha (IL1a) Biomarker Activity (AID 2283070); conditions: primary human keratinocytes with fibroblasts; actives raise or lower the signal
How it was run: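 Human keratinocyte plus foreskin fibroblast primary co-culture, sampled 24 h after chemical dosing. IL-1a measured by ELISA; responses fitted bidirectionally against DMSO baseline (negative control), so gain or loss of signal both count.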

[5] = read-out: TIMP metallopeptidase inhibitor 2 (TIMP2), TIMP2 (gene 7077); assay: BSK_KF3CT_TIMP2: BioMAP Diversity Plus: KF3CT Assay for TIMP metallopeptidase inhibitor 2 (TIMP2) Biomarker Activity (AID 2283071); conditions: primary human keratinocytes with fibroblasts; actives raise or lower the signal
How it was run: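 Human primary keratinocyte/foreskin fibroblast co-culture dosed with chemical and sampled at 24 h. TIMP-2 levels quantified by ELISA; bidirectional fitting against DMSO negative control as baseline.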

[6] = read-out: Transforming growth factor beta 1 (TGFb1), TGFB1 (gene 7040); assay: BSK_KF3CT_TGFb1: BioMAP Diversity Plus: KF3CT Assay for Transforming growth factor beta 1 (TGFb1) Biomarker Activity (AID 2283072); conditions: primary human keratinocytes with fibroblasts; actives raise or lower the signal
How it was run: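 Human keratinocyte plus foreskin fibroblast primary co-culture, dosed with chemical for 24 h. TGF-b1 quantified by ELISA. Activity fitted bidirectionally against DMSO negative control as baseline.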

[7] = read-out: C-C motif chemokine 2 (Homo sapiens) (UniProt P13500); assay: BSK_KF3CT_MCP1: BioMAP Diversity Plus: KF3CT Assay for Monocyte Chemoattractant Protein 1 (MCP1/CCL2) Biomarker Activity (AID 2283073); conditions: primary human keratinocytes with fibroblasts; actives raise or lower the signal
How it was run: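 Biomarker MCP-1 is measured by ELISA in primary human keratinocytes co-cultured with foreskin fibroblasts, 24 h after chemical treatment; DMSO serves as the negative control and activity baseline.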

[8] = read-out: Matrix Metallopeptidase 9 (MMP9), MMP9 (gene 4318); assay: BSK_KF3CT_MMP9: BioMAP Diversity Plus: KF3CT Assay for Matrix Metallopeptidase 9 (MMP9) Biomarker Activity (AID 2283074); conditions: primary human keratinocytes with fibroblasts; actives raise or lower the signal;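 for AC50: MMP9 protein level quantified by ELISA in the co-culture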
How it was run: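 Keratinocyte plus foreskin fibroblast human primary skin co-culture was dosed with chemical and MMP-9 was quantified by ELISA 24 h later. Bidirectional curve fitting used DMSO as negative control and activity baseline.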

[9] = read-out: urokinase plasminogen activator (uPA), PLAU (gene 5328); assay: BSK_KF3CT_uPA: BioMAP Diversity Plus: KF3CT Assay for urokinase plasminogen activator (uPA) Biomarker Activity (AID 2283075); conditions: primary human keratinocytes with fibroblasts; actives raise or lower the signal
How it was run: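 Human keratinocyte plus foreskin fibroblast primary co-culture exposed to chemical for 24 h. uPA levels were quantified by ELISA, and activity was fitted bidirectionally against a DMSO negative-control baseline.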

CD40, CD40 (gene 958) = assay: BSK_LPS_CD40: BioMAP Diversity Plus: LPS Assay for CD40 Biomarker Activity (AID 2283076); conditions: primary human HUVEC with PBMC; actives raise or lower the signal
How it was run: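 Using a multiplexed primary human co-culture (umbilical vein endothelium plus PBMC), CD40 was read by ELISA 24 h after dosing, with cytotoxicity tracked by sulforhodamine B staining of parallel cultures and activity fitted bidirectionally versus DMSO.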

[10] = read-out: E-selectin (Homo sapiens) (UniProt P16581); assay: BSK_LPS_Eselectin: BioMAP Diversity Plus: LPS Assay for Eselectin Biomarker Activity (AID 2283077); conditions: primary human HUVEC with PBMC; actives raise or lower the signal
How it was run: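 Dose chemical onto LPS-driven HUVEC/PBMC co-culture; after 24 h, run ELISA for E-selectin; fit up- and down-going responses relative to DMSO control.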

[11] = read-out: Interleukin-8 (IL8), CXCL8 (gene 3576); assay: BSK_LPS_IL8: BioMAP Diversity Plus: LPS Assay for Interleukin-8 (IL8) Biomarker Activity (AID 2283078); conditions: primary human HUVEC with PBMC; actives raise or lower the signal
How it was run: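 In this LPS system, chemical-treated human umbilical vein endothelium/PBMC co-cultures were harvested at 24 h for IL-8 ELISA.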

[12] = BSK_LPS_SRB: Viability Assessment in the BioMAP Diversity Plus: LPS Assay (AID 2283079); conditions: primary human HUVEC with PBMC;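 note: total protein by sulforhodamine B absorbance as a cytotoxicity measure; measured one day after compound addition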
How it was run: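 Cytotoxicity endpoint in human endothelial–PBMC co-culture: 24 h exposure, then SRB (0.1%) staining, 560 nm read.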

[13] = read-out: Interleukin-1 alpha (IL1a), IL1A (gene 3552); assay: BSK_LPS_IL1a: BioMAP Diversity Plus: LPS Assay for Interleukin-1 alpha (IL1a) Biomarker Activity (AID 2283080); conditions: primary human HUVEC with PBMC; actives raise or lower the signal
How it was run: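 Primary human HUVEC and PBMC co-culture stimulated with LPS is dosed and harvested at 24 h. Both increases and decreases in ELISA-measured IL-1a are scored relative to DMSO.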

[14] = read-out: Monocyte Chemoattractant Protein-1 (MCP1), CCL2 (gene 6347); assay: BSK_LPS_MCP1: BioMAP Diversity Plus: LPS Assay for Monocyte Chemoattractant Protein-1 (MCP1) Biomarker Activity (AID 2283081); conditions: primary human HUVEC with PBMC; actives raise or lower the signal;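 for AC50: secreted MCP-1 protein quantified by ELISA in culture supernatant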
How it was run: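 Values derive from bidirectional fitting against DMSO of ELISA-measured MCP-1 in a human primary endothelial and mononuclear cell co-culture, 24 h after chemical addition under LPS activation.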

[15] = BSK_LPS_PGE2: BioMAP Diversity Plus: LPS Assay for Prostaglandin E2 (PGE2) Biomarker Activity (AID 2283082); conditions: primary human HUVEC with PBMC; actives raise or lower the signal;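 for AC50: secreted prostaglandin E2 measured by ELISA in LPS-stimulated co-culture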
How it was run: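 HUVEC plus PBMC co-culture stimulated with LPS; secreted PGE2 quantified by ELISA 24 h after chemical dosing. Activity fitted bidirectionally against DMSO as negative control and baseline; parallel SRB total-protein staining served as cytotoxicity check.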

[16] = read-out: Macrophage colony-stimulating factor (MCSF), CSF1 (gene 1435); assay: BSK_LPS_MCSF: BioMAP Diversity Plus: LPS Assay for Macrophage colony-stimulating factor (MCSF) Biomarker Activity (AID 2283083); conditions: primary human HUVEC with PBMC; actives raise or lower the signal
How it was run: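 Bidirectional fit versus DMSO of ELISA-measured M-CSF in co-cultured human umbilical vein endothelial cells and PBMC, sampled 24 h after dosing.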

[17] = read-out: Tissue Factor, F3 (gene 2152); assay: BSK_LPS_TissueFactor: BioMAP Diversity Plus: LPS Assay for Tissue Factor Biomarker Activity (AID 2283084); conditions: primary human HUVEC with PBMC; actives raise or lower the signal
How it was run: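 Read-out: CD142 ELISA, 24 h. System: LPS-driven human endothelial/PBMC co-culture. Analysis: up- or down-signal fitted against DMSO.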

[18] = read-out: Tumor necrosis factor (Homo sapiens) (UniProt P01375); assay: BSK_LPS_TNFa: BioMAP Diversity Plus: LPS Assay for Tumour Necrosis Factor alpha (TNFa) Biomarker Activity (AID 2283085); conditions: primary human HUVEC with PBMC; actives raise or lower the signal;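 for AC50: TNFa protein level quantified by ELISA in the co-culture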
How it was run: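 Human umbilical vein endothelial cells co-cultured with PBMC were exposed to test chemical and TNFa measured by ELISA 24 h after dosing. Bidirectional curve fitting was done relative to DMSO as negative control and baseline.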

Measured: AC50

E-selectin (Homo sapiens), sequence (P16581 whole entry, looked up): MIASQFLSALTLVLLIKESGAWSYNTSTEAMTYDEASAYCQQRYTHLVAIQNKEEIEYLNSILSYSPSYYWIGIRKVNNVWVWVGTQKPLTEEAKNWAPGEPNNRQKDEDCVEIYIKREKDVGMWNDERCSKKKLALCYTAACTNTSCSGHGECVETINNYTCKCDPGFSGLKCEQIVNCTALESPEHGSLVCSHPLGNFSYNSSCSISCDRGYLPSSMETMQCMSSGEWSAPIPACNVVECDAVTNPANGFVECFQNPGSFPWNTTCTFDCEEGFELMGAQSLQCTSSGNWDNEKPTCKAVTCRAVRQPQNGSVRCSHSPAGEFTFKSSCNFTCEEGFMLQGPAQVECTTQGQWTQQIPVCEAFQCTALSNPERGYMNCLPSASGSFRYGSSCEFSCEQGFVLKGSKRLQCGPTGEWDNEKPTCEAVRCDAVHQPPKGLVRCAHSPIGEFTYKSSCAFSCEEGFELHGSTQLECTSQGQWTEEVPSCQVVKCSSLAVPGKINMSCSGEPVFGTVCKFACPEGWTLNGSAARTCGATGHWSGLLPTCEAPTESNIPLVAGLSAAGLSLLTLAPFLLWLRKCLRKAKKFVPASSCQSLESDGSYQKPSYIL
Tumor necrosis factor (Homo sapiens), sequence (P01375 whole entry, looked up): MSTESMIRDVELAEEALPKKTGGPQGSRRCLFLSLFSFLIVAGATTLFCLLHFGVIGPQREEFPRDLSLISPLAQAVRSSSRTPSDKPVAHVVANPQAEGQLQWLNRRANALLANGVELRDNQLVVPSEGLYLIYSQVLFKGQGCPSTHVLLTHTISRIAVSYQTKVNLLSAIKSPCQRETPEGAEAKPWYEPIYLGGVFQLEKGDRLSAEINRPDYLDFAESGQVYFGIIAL

c1ccc(N=Nc2ccccc2)cc1
inactive: all assays above

[Cl-].[Cl-].[Hg+2]
active: [1] 12.2 µM | [2] 20.8 µM | [3] 13.2 µM | [4] 30.4 µM | [5] 29.2 µM | [6] 7.74 µM | [7] 20 µM | [8] 13.5 µM | [9] 13.1 µM | CD40, CD40 (gene 958) 38.8 µM | [10] 37 µM | [11] 30.9 µM | [12] 20 µM | [16] 31.7 µM | [17] 32.9 µM
inactive: [13] | [14] | [15]

C1=Cc2cccc3cccc1c23
not listed: [7] | [18]
inactive: all other assays above

CCN(CC)CCO
not listed: [7]
inactive: all other assays above

CCN(CC)N=O
not listed: [7] | [18]
inactive: all other assays above

CC(C)(O)c1cnn2c(-c3ccc(F)c(-c4c(F)cccc4C#N)c3)cnc2n1
active: [3] 33.2 µM | [5] 31 µM | [6] 36 µM | [8] 34.6 µM | [9] 31.9 µM | [11] 3.82 µM | [15] 30.6 µM | [16] 20 µM | [18] 9.68 µM
inactive: [1] | [2] | [4] | CD40, CD40 (gene 958) | [10] | [12] | [13] | [14] | [17]

CCC[CH2][Sn]([Cl])([CH2]CCC)[CH2]CCC
active: [1] 0.296 µM | [2] 0.148 µM | [3] 0.422 µM | [4] 0.294 µM | [5] 0.246 µM | [6] 0.692 µM | [8] 0.292 µM | [9] 0.148 µM | CD40, CD40 (gene 958) 0.148 µM | [10] 0.148 µM | [11] 0.148 µM | [12] 0.269 µM | [13] 0.344 µM | [14] 0.148 µM | [16] 0.615 µM | [17] 0.148 µM
inactive: [15]

Oc1ccccc1Cl
not listed: [7] | [18]
inactive: all other assays above

OCCCBr
not listed: [7] | [18]
inactive: all other assays above

Clc1ccc(C(c2ccc(Cl)cc2)C(Cl)Cl)cc1
active: [1] 7.29 µM | [2] 15.5 µM | [3] 12.8 µM | [4] 13.8 µM | [5] 11.2 µM | [6] 9.57 µM | [7] 10.4 µM | [8] 10.2 µM | [9] 11.6 µM | CD40, CD40 (gene 958) 29 µM | [10] 30.3 µM | [13] 28.6 µM | [14] 35.2 µM | [15] 28.5 µM | [16] 25.6 µM | [17] 37.8 µM | [18] 31.7 µM

CCCCCCCCn1sccc1=O
active: [1] 1.4 µM | [2] 9.79 µM | [3] 6.74 µM | [4] 9.05 µM | [5] 11.2 µM | [6] 9.71 µM | [8] 12.4 µM | [9] 11.2 µM | CD40, CD40 (gene 958) 5.76 µM | [10] 9.25 µM | [11] 9.78 µM | [12] 20.8 µM | [13] 4.97 µM | [14] 6.88 µM | [15] 0.857 µM | [16] 7.58 µM | [17] 4.04 µM

COC(=O)c1ccccc1N
inactive: all assays above

c1ccc(C2CO2)cc1 (centres undefined)
not listed: [7] | [18]
inactive: all other assays above

CC(O)CCO (centres undefined)
inactive: all assays above

CN(C)c1ccc(C(=O)c2ccc(N(C)C)cc2)cc1
active: [6] 5.11 µM | CD40, CD40 (gene 958) 17 µM | [11] 6.12 µM | [12] 13.4 µM | [15] 2.63 µM
not listed: [7] | [18]
inactive: all other assays above

From PubChem BioAssay (EPA / NIEHS)
